Assay outcomes as filed in PubChem BioAssay.
Hits are enriched below; roughly 19% of the tested compounds scored in any of these assays.
IL1B secr inh = qHTS for Inhibitors of Inflammasome Signaling: IL-1-beta AlphaLISA Primary Screen. THP-1 LPS/ATP IL-1B secretion, AlphaLISA, 16 h; stronger effect = lower value. activity change, % at 57.5 µM. AID 743279, 2014. hit rate 4.7% among 360,000; in the data active means activity change below about -50%; inconclusive means mostly about -30% to -49%
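THP-1 cells pretreated 1 hr with compounds (up to 57.5 uM final), then stimulated with LPS (250 ng/mL final) plus ATP (1.25 mM final); secreted IL-1B measured by AlphaLISA after 16 hr, decreased signal indicating inhibition.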
HT1080 IDH1KD tx = qHTS for induction of synthetic lethality in tumor cells producing 2HG: qHTS for the HT-1080-IDH1KD cell line; hit rate 2% among 360,000; Potency, µM (series often up to 46.1 µM), usual class: cytotoxic; HT-1080 IDH1 knockdown viability, ATP luminescence, 48 h
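Cytotoxicity counter-line: IDH1KD HT-1080, 48 h, CellTiter-Glo. Curves classed by r2, magnitude and activity.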
HT1080NT lethal = qHTS for induction of synthetic lethality in tumor cells producing 2HG: qHTS for the HT-1080-NT fibrosarcoma cell line | HT-1080-NT fibrosarcoma viability, CellTiter-Glo ATP luminescence, 48 h | Potency, µM (doses to about 46.1 µM), actives largely listed as cytotoxic | hit rate 1.6% among 360,000 | AID 686970, 2013;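 further: NT is the 2HG producing partner of a matched IDH1 knockdown line; nearly all actives have a fitted effect of over 55% in size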
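Viability of the 2HG-overproducing fibrosarcoma line after 48 hours of compound exposure at 37 degrees C was determined by luminescence with CellTiter-Glo, and concentration-effect curves were then fitted and categorized.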
TDP1 cell noCPT = qHTS for Inhibitors of human tyrosyl-DNA phosphodiesterase 1 (TDP1): qHTS in cells in absence of CPT. Potency, µM (highest dose often 46.2 µM), actives largely listed as inhibitors. hit rate 15% among 420,000. DT40 Tdp1-/- hTDP1 cells, no CPT, ATP luminescence, 48 h. AID 686978, 2013; further: nearly all actives have a fitted effect of over 55% in size
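No-CPT arm: Tdp1-/-;hTDP1 DT40 cells (400/well) plus compounds, incubated ≥48 hr at 37 °C. Readout CellTiter-Glo luminescence.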
TDP1 cell CPT = qHTS for Inhibitors of human tyrosyl-DNA phosphodiesterase 1 (TDP1): qHTS in cells in presence of CPT | chicken DT40 Tdp1-/-;hTDP1 cells + 20 nM CPT, ATP luminescence, 48 h | Potency, µM (top dose mostly 46.2 µM), usual class: inhibitors | hit rate 12% among 420,000; further: nearly all actives have a fitted effect of over 55% in size
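Chicken DT40 Tdp1-/- cells stably complemented with human TDP1 were seeded at 400 cells/well in medium containing 20 nM camptothecin, exposed to pin-transferred compounds, and grown at 37 °C for at least 48 hr. Viability was read as ATP luminescence.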
Numbers stand for hits; – = inactive; ? = inconclusive; · = no result given; [ ] = dose if it differs, or a comment. Unless noted, the call rests on the fitted dose curve; in most records, active means well fitted curve in the direction sought with a large enough effect; inconclusive means small, poorly fitted or top-dose-only effect, or another doubt; inactive means no such curve, though single readings can be large; an effect the other way counts as inactive or inconclusive.

SMILES	IL1B secr inh	HT1080 IDH1KD tx	HT1080NT lethal	TDP1 cell noCPT	TDP1 cell CPT
Cc1ccc(Sc2ccc([N+](=O)[O-])cc2[N+](=O)[O-])nc1	-188	23µM	16µM	2.9µM	2.6µM
O=C(NNc1cccc(Cl)n1)Nc1ccccc1Cl	–	–	–	?	–
Cc1ccccc1NC(=S)NCCSc1ccc(Cl)cc1	-82	–	–	18µM	?
COc1ccc(-c2nc3cnc(OC)nc3n(C3CC3)c2=O)cc1	·	·	·	–	–
Cc1cccc(NC(=O)c2sc3nc(C)nc(N4CCOCC4)c3c2C)c1	?	–	–	?	–
COCC(=O)Nc1nc(-c2ccccc2)c(C)s1	–	–	–	–	–
Cc1ccc(/C=C/C(=O)OC(C)C(=O)NC2CCCCC2C)o1 (centres undefined)	–	–	–	?	–
c1ccc2c3c([nH]c2c1)-c1[nH]ncc1CC3	–	–	?	?	16µM
COc1ccc(C(=O)N(Cc2cc(OC)c(OC)c(OC)c2)c2ccccn2)cc1	·	·	·	20.6µM	?
CC(C)(C)OC(=O)N1CCC(NC(=O)c2nc[nH]c2C(=O)N2CCc3ccccc3C2)CC1	–	–	–	–	?
CC(C)=C(NC(=O)c1ccccc1)C(=O)Nc1ccc(C(=O)O)cc1	–	–	–	–	–
CCOC(=O)CNC(=O)CCc1nnc2ccc(N3CCC(C)CC3)nn12	–	–	–	?	23µM
COc1ccc(NC(=O)c2ccc([N+](=O)[O-])s2)c([N+](=O)[O-])c1	–	–	–	–	–
Cc1c(C)c2cc3c(c(C)c2oc1=O)OCN(CCc1ccccc1)C3	·	·	·	?	13µM
CCCc1nnc(NC(=O)Cc2coc3ccc(C)cc23)s1	·	·	·	–	–
COc1ccc(CN2CCCCCC2)cc1Br	–	–	–	–	–
CC(Oc1ccc(F)cc1)C(=O)Nc1nc(-c2ccc(F)cc2)ns1 (centres undefined)	·	·	·	13µM	?
CC(=O)C[C@H]1c2cc(F)ccc2S(=O)(=O)N1c1ccc(N(C)C)cc1	–	–	–	13µM	15µM
Cc1ccc(NCc2nnc(SCC(=O)Nc3cccc(O)c3)n2CC2CCCO2)c(C)c1 (centres undefined)	-51	–	–	?	?
S=C(N=Nc1ccccc1)NNc1ccccc1	–	–	–	?	3.7µM
CC(NC(=O)COc1ccccc1)C(=O)NCc1ccc(S(N)(=O)=O)cc1 (centres undefined)	–	–	–	–	–
COc1cccc(CN(C)C(=O)CNC(=O)c2sc3ccccc3c2Cl)c1OC	-51	–	–	?	?
COc1ccc(S(=O)(=O)Nc2ccc3c(c2)OCCO3)cc1Cl	–	–	–	?	23µM
CCCNC(=O)C(Cc1ccc(Cl)cc1)NC(=O)c1ccc(-c2ccccc2)cc1 (centres undefined)	–	–	–	6.5µM	8.2µM
Cc1cc(C)c2c(n1)sc1c(=O)n(CC(=O)c3ccccc3)cnc12	–	–	–	–	?
SMILES	IL1B secr inh	HT1080 IDH1KD tx	HT1080NT lethal	TDP1 cell noCPT	TDP1 cell CPT
CN(c1ccc(C(=O)N2CCCCCC2)cc1)S(=O)(=O)c1ccccc1	–	–	–	8.2µM	13µM
CC(C)CCN1C(Nc2ccccc2)=NC[C@@H]1CC(C)C	–	–	–	?	15µM
COc1ccc2c(c1)c1c(c(=O)n(-c3ccc(C)cc3)c(=O)n1CC(=O)c1ccc(Cl)cc1)n2C	·	·	·	?	–
c1ccc(CCCCN2C(Nc3ccccc3)=NC[C@@H]2Cc2ccccc2)cc1	-55	–	–	23µM	?
Cc1cc2cc(CN(C(=O)C3CC3)C3CCCC3)c3nnnn3c2cc1C	–	–	–	21µM	?
O=C(NOC[C@H](O)CO)c1ccc(F)c(F)c1Nc1ccc(I)cc1F	·	·	·	–	–
Cc1sc(N/N=C/c2cccs2)nc1-c1ccccc1	–	–	–	18.4µM	?
CCOC(=O)c1c(C)[nH]c(C(C)=NNC(=O)c2cccs2)c1C	–	–	–	6.5µM	12µM
O=C(CCS(=O)(=O)Cc1ccccc1)N1CCN(c2ccc([N+](=O)[O-])cc2)CC1	–	–	–	?	?
COc1cc(CN(C)CC2CCCN(CCc3ccc(F)cc3)C2)c(Cl)cc1O (centres undefined)	–	–	–	–	–
O=S(=O)(c1ccc(Cl)cc1)N1CCN(c2nc(-c3cccs3)nc3ccccc23)CC1	–	–	–	?	–
O=C(Nc1ncc(Cc2cccc(Cl)c2)s1)c1cccs1	–	?	?	?	?
Fc1ccccc1-c1ccc(-c2nc3ccc(Cl)cn3c2Nc2ccc(Cl)cc2)o1	·	?	?	3.5µM	4.5µM
O=C(NC1CC1)C1=C[C@H](c2ccc(Br)cc2)C[C@H](OCc2ccc(CO)cc2)O1	–	–	–	15µM	23µM
O=C(CN1C(=O)S/C(=C\c2ccccc2F)C1=O)NC1C=CS(=O)(=O)C1 (centres undefined)	-70	–	–	?	15µM
O=C1/C(=C/c2ccccc2)CCCc2ccccc21	–	–	–	?	–
Cc1onc(-c2ccccc2Cl)c1C(=O)OCC(=O)N1CCCCC1	–	–	–	–	–
C/C(=N\Nc1nc(C(C)(C)C)cs1)c1ccccc1	–	–	–	23µM	23µM
CCN1CCc2c(C#N)c(N3CCCCC3)nc(NCc3ccccc3)c2C1	–	?	?	16µM	21µM
COc1ccc(Cn2ccc3nc(C)c(C(=O)Nc4ccc(OC)c(OC)c4)cc3c2=O)cc1	·	·	·	–	–
Cc1c(Cl)cccc1NC(=O)CNC(=O)C1CCN(C(=O)Nc2ccccc2)CC1	–	–	–[9.24 µM]	–	–
C[C@H](CO)N1C[C@H](C)[C@H](CN(C)S(=O)(=O)c2cccs2)Oc2ncc(-c3cc4ccccc4o3)cc2C1=O	–	–	–	15µM	23µM
N=c1c2c(-c3ccccc3)c(-c3ccccc3)n(Cc3ccco3)c2ncn1Cc1ccco1	–	21µM	16µM	6.5µM	9.2µM
CCN(c1ccccc1)S(=O)(=O)c1ccc(NC(=O)c2cc(=O)c3cc(C)c(C)cc3o2)cc1	·	·	·	–	–
CCCCn1c(=O)n(CC2CCC(C(=O)NCCCOC)CC2)c(=O)c2sccc21 (centres undefined)	·	·	·	–	–
COc1ccc(Cn2c(NCC(C)C)nc3c2c(=O)n(C)c(=O)n3C)cc1	·	·	·	?	–
COC(=O)[C@H](Cc1ccccc1)NC(=O)N1Cc2ccccc2C[C@H]1C(=O)OC	–	–	–	?	–
